According to PubChem BioAssay AID588453 (National Center for Advancing Translational Sciences (NCATS), 2011):
The campaign covered roughly 390,000 compounds. About 4,000 (1%) were called active. Another 4% or so got no clear call; they are omitted. Many of the other results were omitted from the sample, so actives are more common in it than they were. A number with no mark means an inactive call. Calls follow the shape of the dose curve; as a rule, active = well fitted inhibition curve with a large enough effect; inconclusive = small, poorly fitted or top-dose-only effect; inactive = no such curve, though single readings can be large or run the other way.

Biological target: Thioredoxin reductase 1, cytoplasmic (Rattus norvegicus) (UniProt O89049)
Test: qHTS Assay for Inhibitors of Mammalian Selenoprotein Thioredoxin Reductase 1 (TrxR1): qHTS; also: nearly all actives have a fitted effect of over 65% in size
Conditions: recombinant rTrxR1, NADPH fluorescence consumption, selenite substrate; series mostly up to 114 µM; activity change, negative = inhibition: at the top concentration
Summary of the method: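 Rat TrxR1 (90 nM in the dispensed reagent) was pre-reduced with 400 uM NADPH for 5 min at room temperature, then incubated with compound for 15 min. After 400 uM selenite was added, NADPH fluorescence (Ex 340/Em 450 nm) was followed for 8 min.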
% is scaled to controls: 0 for no effect and ±100 for the full control effect; potency is read from the fitted curve at half-maximal effect.

Chain of Thioredoxin reductase 1, cytoplasmic (Rattus norvegicus) (O89049 whole entry, looked up): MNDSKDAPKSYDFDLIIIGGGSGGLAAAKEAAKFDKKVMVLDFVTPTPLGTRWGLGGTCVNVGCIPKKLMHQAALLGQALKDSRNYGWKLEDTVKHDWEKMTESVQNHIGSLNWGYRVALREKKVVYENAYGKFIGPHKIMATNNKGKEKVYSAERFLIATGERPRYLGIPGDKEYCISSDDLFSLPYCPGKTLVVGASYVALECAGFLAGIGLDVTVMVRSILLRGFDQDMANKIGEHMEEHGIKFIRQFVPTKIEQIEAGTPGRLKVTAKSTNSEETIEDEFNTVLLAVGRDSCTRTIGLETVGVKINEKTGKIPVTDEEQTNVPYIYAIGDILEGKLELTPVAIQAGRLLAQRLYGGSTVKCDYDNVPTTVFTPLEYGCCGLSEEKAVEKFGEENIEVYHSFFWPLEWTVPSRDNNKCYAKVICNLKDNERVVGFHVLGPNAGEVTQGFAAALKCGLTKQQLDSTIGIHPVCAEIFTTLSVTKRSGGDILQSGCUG

Structure (SMILES) | Potency | activity change, negative = inhibition
Cc1ccc(NS(=O)(=O)c2ccc3c(c2)CC(=O)N3)cc1Cl | – | 9.35%
O=C(Nc1ccc2nc(SCCOc3ccccc3)sc2c1)c1ccco1 | – | -12.7%
Cc1nnc(N2CCCC(C(=O)NCCN(C)C)C2)c2nn(-c3ccccc3)c(C)c12 (stereo unspecified) | – | 14.7%
COC(=O)C1=C(C)N(c2ccc(C)cc2)/C(=C/c2ccc(O)cc2)C1=O | – | 9.2%
NC(=O)C1CCN(C(=O)c2ccc(F)c(S(=O)(=O)N3CCOCC3)c2)CC1 | – | 14.1%
CC(C)CNC(=S)NC(=O)c1ccc(Cl)cc1 | 14.1 µM (active) | –
COc1cc(OC)c2c(C)cc(=O)oc2c1C(CCN1CCCCC1)c1ccc(N(C)C)cc1 (stereo unspecified) | – | -4.41%
COc1ccc(CCNC(=O)Cn2c(=O)n(-c3ccccc3)c(=O)c3c(C)c(C)sc32)cc1OC | – | 7.56%
Oc1ccc(Br)cc1C1C=C(c2ccc3c(c2)OCO3)NC(c2ccc(Cl)cc2)N1 (stereo unspecified) | – | -18.3%
CCCCC(=O)Nc1nnc(S(=O)(=O)N(C)Cc2ccco2)s1 | 44.7 µM (active) | –
COc1cccc(CNC(=O)Cc2csc3nc(-c4ccccc4)cn23)c1 | – | 18.4% [at 57.1 µM]
Cc1ccc(S(=O)(=O)CCC(=O)OCc2ccccc2)cc1 | – | 22.7%
Cc1ccc(NC(=O)CN2C(=O)C(c3ccc(F)cc3)=NC23CCCCCC3)c(C)c1 | – | 11.7%
Cc1ccccc1-c1nc(CS(=O)(=O)CC(=O)N2CCc3ccccc3C2)c(C)o1 | 7.94 µM (active) | –
CCOc1ccc(C(=O)CCC(=O)NC2=NCCS2)cc1 | – | 1.42%
COc1ccc(CNC(=O)c2cc3c(=O)[nH]c4ccc(C)cc4c3s2)c(OC)c1 | – | 25.7%
CCOC(=O)c1c(NC(=O)c2ccc(S(=O)(=O)N(CC)CC)cc2)sc2c1CCCCC2 | – | 8.59%
O=C(Nc1nsc(-c2ccccc2)n1)c1ccncc1 | – | 12.5% [at 57.1 µM]
C=C(Br)CN1CCN(CC(=C)Br)CC1 | 12.6 µM (active) | –
COc1ccc(C(=O)COC(=O)COc2ccc(C)c(C)c2)cc1 | – | -3.4%
Oc1c(C=Nc2cccc3nsnc23)ccc2ccccc12 | 39.8 µM (active) | –
Cc1ccc(COC(=O)CN2C(=O)NC3(CCCC3)C2=O)cc1 | – | 27.7%
Cc1ccc(Cl)cc1NC(=O)CSc1nccn1C | – | 30% [at 57.1 µM]
Cc1nn(C)c2c1c(C(F)(F)F)cc(=O)n2C(C)C(=O)NCc1ccc(Cl)cc1 (stereo unspecified) | – | 2.18% [at 57.1 µM]
COc1ccc(S(=O)(=O)c2c(Nc3cccc(Cl)c3)sc(C(=O)c3ccccc3)c2N)cc1 | – | 23.1%
CC1CC2C3CCC4=CC(=O)C=C[C@]4(C)[C@@]3(F)[C@@H](O)C[C@]2(C)[C@@]1(O)C(=O)CO (stereo partly specified) | – | -3.45% [at 57.1 µM]

Structure (SMILES) | Potency | activity change, negative = inhibition
COc1ccc2c(c1)CCc1c(C(=O)N3CCCC3)noc1-2 | 35.5 µM (active) | –
Cc1noc2ncnc(NCc3ccccc3Cl)c12 | – | 3.77%
Cc1ccc(Cc2cnc(N)s2)o1 | 22.4 µM (active) | –
O=C(Nc1ccccc1Cl)N1CCC(CN2CCCC2)CC1 | – | -6.79%
CC1=C/C(=N\OS(=O)(=O)c2ccccc2)C=CC1=O | 1.78 µM (active) | –
CC(C)[C@@H]1NC(=O)c2cc([N+](=O)[O-])cc(I)c2NCCC[C@@H](C(=O)NC(CC(=O)O)C(N)=O)NC(=O)[C@H](CO)NC1=O (stereo partly specified) | – | -3.78%
O=C(NCc1ccccc1Cl)C1=Cc2cc(Br)ccc2OC1 | – | 2.89% [at 57.1 µM]
COc1ccc(C(=O)COC(=O)CNC(=O)c2cccs2)cc1Br | – | 8.81%
NC(=O)c1ccsc1NC(=O)c1ccco1 | 56.2 µM (active) | –
CCOc1ccc(C(C)=O)cc1COC(=O)CN1C(=O)NC2(CCCC2)C1=O | 28.2 µM (active) | –
Cc1sc(NC(=S)NC(=O)c2cccs2)nc1-c1ccc(CC(C)C)cc1 | – | 16.1%
O=[N+]([O-])c1cc(S(=O)(=O)CCCN2CCOCC2)ccc1F | 11.2 µM (active) | –
CCOC(=O)c1c(C)oc2nc(C)nc(N(CC(C)C)CC(C)C)c12 | – | -7.59%
Cc1nnc(SCC(=O)NCc2cccs2)[nH]c1=O | – | -32.2% [at 57.1 µM]
O=C(NCc1ccccc1)C(=O)NCC(c1ccco1)S(=O)(=O)c1ccc(Cl)cc1 (stereo unspecified) | – | 3.23% [at 57.1 µM]
CC1(C)CC(=O)c2cc(C(=O)NCc3ccccc3)c(=O)[nH]c2C1 | – | 8.76%
OC[C@H]1O[C@@H](n2cnc3c(N[C@H]4CC5CCC4C5)ncnc32)[C@H](O)[C@@H]1O (stereo partly specified) | – | 5.49%
CCN(CC)c1ccc(/C=C/c2c(C)cnc3ccc(C)cc23)cc1 | – | 9.41%
COc1ccc([N+](=O)[O-])cc1NC(=O)COC(=O)/C=C/c1ccco1 | – | 4.25%
O=C(NC(Cc1ccccc1)C(=O)O)/C(=C\c1ccccc1)NC(=O)c1ccco1 (stereo unspecified) | – | 12.3% [at 57.1 µM]
Cc1cc(O)ccc1NC1=CC(=O)CC(C)(C)C1 | – | -14.1% [at 57.1 µM]
Cc1ccc(C)c(Nc2nnc(-c3ccc(C)c(S(=O)(=O)N4CCCCC4)c3)c3ccccc23)c1 | – | 7.25%
Cc1ccc(C)c(NC(CC(=O)c2ccccc2)C(=O)OCC(=O)c2cccs2)c1 (stereo unspecified) | 44.7 µM (active) | –
O=C(NCCCN1CCN(c2cccc(Cl)c2)CC1)c1nnc(Cc2ccc(F)cc2Cl)o1 | – | -1.33%
CCOc1ccc(CNC(=O)c2ccc(CS(=O)c3ccccc3)o2)cc1 (stereo unspecified) | – | 21.2%
